Screening results from PubChem BioAssay.
This is one part of a sample in which hits are shown more often than they occur.
p53 reactivator: restores transcriptional activity of mutant p53; H1299 p53-A138V BP100-luciferase reporter, luminescence, 24 h; Potency, µM (highest dose often 92.2 µM), most hits filed as activators; actives 0.063% (n = 320,000); also: nearly all actives have a fitted effect of over 45% in size
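H1299 (p53-null), stable ts p53-A138V + BP100-Luc; 1000 cells/well, Opti-MEM/10% FBS; cpd 4 pt, 1:5; 24 h, 37 deg C, 5% CO2; detection reagent 10 min RT; luminescence.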
MmCpn inh: M. maripaludis TRiC chaperonin inhibition | purified Mm-Cpn ATPase, ADP Transcreener TR-FRET | Potency, µM (titrated, usually from 76.9 µM), usual class: inhibitors | actives 0.031% (n = 330,000); also: nearly all actives have a fitted effect of over 80% in size
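Measured: ADP formation by purified Mm-CPN. Conditions: 25 nM protein, 10 uM ATP, Tris pH 7.4 with Mg2+, K+ and DTT, 37°C for 30 min. Detection: Transcreener HTRF after 30 min at room temperature.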
ClpP mod: qHTS Assay for Activators of ClpP. ATP-dependent Clp protease proteolytic subunit (Bacillus subtilis (strain 168)), P80244. purified B. subtilis ClpP, FRET peptide cleavage, 20 min. Potency, µM (series often up to 57.5 µM). actives 1.9% (n = 340,000); active = well fitted falling curve with a large enough effect; inconclusive = small, poorly fitted or top-dose-only effect; inactive = no such curve, though single readings can be large or run the other way; also: the source files actives as falling curves though it sought activators and does not explain the sign; nearly all actives have a fitted effect of over 65% in size
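Buffer: 100 mM Tris/HCl pH8, 100 mM KCl, 0.05% low protease BSA, 2.5% glycerol, 0.01% Tween-20. ClpP 10 microg/mL final; 20 min RT; delta FRET normalized to ADEP and DMSO controls.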
Integrin act MD: activates integrin-mediated alleviation for muscular dystrophy; AID 624291; actives 0.064% (n = 350,000); Potency, µM (doses to about 38.3 µM), most hits filed as activators; alpha7betagal myoblasts, beta-gal FDG fluorescence, 48 h; also: nearly all actives have a fitted effect of over 60% in size
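alpha7betagal+/- myoblasts (passage 13, 250/well) treated 48 h at 37C with compounds at 1:260 dilution of DMSO stock. Lysed, then beta-galactosidase activity read as FDG fluorescence (ex 480/em 540) after 30 min, with pre-read for autofluorescence.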
USP2a block: blocks human ubiquitin-specific protease USP2a; O75604; USP2 core, Ub-CHOP2 coupled fluorogenic reporter, 485/531; Potency, µM (titrated, usually from 38.3 µM), actives largely listed as inhibitors; actives 0.01% (n = 330,000)
Target sequence (O75604 whole entry, looked up): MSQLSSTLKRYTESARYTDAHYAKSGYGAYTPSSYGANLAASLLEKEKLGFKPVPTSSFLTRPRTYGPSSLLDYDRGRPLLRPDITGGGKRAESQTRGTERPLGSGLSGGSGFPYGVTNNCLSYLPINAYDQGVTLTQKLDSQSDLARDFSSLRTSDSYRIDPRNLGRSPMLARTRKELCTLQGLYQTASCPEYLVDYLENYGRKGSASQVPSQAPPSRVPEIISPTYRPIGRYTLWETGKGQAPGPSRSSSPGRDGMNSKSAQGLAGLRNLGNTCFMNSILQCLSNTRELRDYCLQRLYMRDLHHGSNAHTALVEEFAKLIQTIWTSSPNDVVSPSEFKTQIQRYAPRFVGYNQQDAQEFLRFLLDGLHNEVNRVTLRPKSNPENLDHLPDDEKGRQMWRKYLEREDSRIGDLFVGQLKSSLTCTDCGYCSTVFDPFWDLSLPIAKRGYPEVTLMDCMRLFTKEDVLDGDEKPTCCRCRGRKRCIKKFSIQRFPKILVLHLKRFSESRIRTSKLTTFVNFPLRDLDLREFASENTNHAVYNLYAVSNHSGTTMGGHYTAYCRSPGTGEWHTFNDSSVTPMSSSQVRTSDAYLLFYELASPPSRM
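Cell-free coupled assay: 10nM USP2 core preincubated 30min RT with compound in Tris-HCl pH 8.0/CaCl2/CHAPS buffer, then 25nM Ub-CHOP2 and 25nM reporter substrate; fluorescence (Ex 485/Em 531) read after 60min RT, normalized to NEM inhibition, concentration-response curves fitted.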
Eya2 phos inh: Eya2 (human) phosphatase inhibition; recombinant Eya2, OMFP fluorescence dephosphorylation (OMFP is methylfluorescein phosphate); Potency, µM (highest dose often 76.9 µM), most hits filed as inhibitors; actives 0.006% (n = 330,000); AID 488837
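Eya2 protein (added as 0.2 uM solution) was preincubated with compound for 10 min at ambient temperature in 50 mM HEPES pH 7.5, 50 mM NaCl, 5 uM MgCl2, 0.05% BSA, 1 mM DTT. OMFP (added at 50 uM) then reacted 10 min; fluorescence read at 485/525 nm.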
A number is an active result; n = inactive; u = inconclusive; x = no result shown; [ ] = another dose, or the depositor's remark. Unless noted, calls follow the shape of the dose curve; as a rule, active = well fitted curve in the direction sought with a large enough effect; inconclusive = small, poorly fitted or top-dose-only effect, or another doubt; inactive = no such curve, though single readings can be large; an effect the other way counts as inactive or inconclusive.

SMILES | p53 reactivator | MmCpn inh | ClpP mod | Integrin act MD | USP2a block | Eya2 phos inh
CC(NC(=O)c1ccccc1Br)C1CC2CCC1C2 (centres undefined) | x | x | x | n | x | x
CCCNc1nc(-c2cc(-c3ccc(Cl)cc3)on2)cc(C(C)C)n1 | n | u | u | n | n | n
COCCCNC(=O)c1ccccc1NS(C)(=O)=O | n | n | 28.2µM | n | n | n
Cc1cccc(-n2ncc3c(N4CCCc5ccccc54)ncnc32)c1 | u | n | 32µM | n[7.66 µM] | n | n
Cc1ccc(N=C/C(C(=O)C(F)(F)F)=C(\O)c2ccco2)cc1Cl | u | n | 15.8µM | n | n | n
O=C(c1cccc2ccccc12)N1CCN(S(=O)(=O)c2ccccc2)CC1 | x | x | n | x | x | x
CCN1CCN(CCCNC(=O)Cn2c(-c3cccs3)cc3cc(Cl)ccc32)CC1 | x | x | 31.6µM | x | x | x
Cc1ccc(S(=O)(=O)c2nnn3c2nc(NCc2ccc(F)cc2)c2sccc23)cc1C | x | x | 28.2µM | x | x | x
CCOc1ccc(/C=C/c2nc(C#N)c(N3CCC(C)CC3)o2)cc1 | x | x | n | x | x | x
CN(C)c1ccc(/C=C2\C=Cc3ccccc32)cc1[N+](=O)[O-] | x | x | n | x | x | x
Cc1cc(Cl)ccc1OCCCC(=O)N1CCOCC1 | u | n | n | n | n | n
O=C(CN(c1ccc2c(c1)OCCO2)S(=O)(=O)c1ccccc1)N1CCN(Cc2ccccc2)CC1 | n | n | 31.6µM | n | n | n
NC(=O)CSc1nnc(-c2cc(-c3ccc(Cl)cc3)nc3ccccc23)o1 | n | n | x | n | n | n
COc1ccc(CCC(=O)NO)cc1 | x | x | n | x | x | x
COCCn1c(=N)c(S(=O)(=O)c2ccc(Br)cc2)cc2c(=O)n3ccccc3nc21 | n | n | n | 4.47µM | n | n
O=C1CCCN1CCCN1CC(C(=O)N(CCO)Cc2ccccc2)CCC1=O (centres undefined) | n | n | 31.6µM | n | n | n
O=C(C[n+]1cccc2cc(Cl)ccc21)c1ccc(Br)cc1 | x | x | n | x | x | x
C=CCOc1ccccc1C1C2=C(CC(C)(C)CC2=O)Nc2c1c(=O)n(C)c(=O)n2C (centres undefined) | n | n | 28µM | n | n | n
Cc1cc(C)cc(NC(=O)Cn2c(=O)n(Cc3ccc4c(c3)OCO4)c(=O)c3oc4ccccc4c32)c1 | x | x | n | x | x | x
CCCN(CC1CC1)c1nc(N)c2c(N)nc(OC)cc2c1C#N | n | n | 25µM | n | n | n
COC(=O)c1ccc(-c2sc3nc(N4CCOCC4)c4c(c3c2N)CCCC4)o1 | n | n | n | n | n | n
COC(=O)[C@@H]1[C@H]2SC(C)(C)[C@H](C(=O)OC)N2C(=O)N1Cc1cc2ccccc2n1S(=O)(=O)c1ccccc1 | x | x | n | x | x | x
OCC[N+]1(CCc2ccccc2)CCOCC1 | x | x | n | x | x | x
CCOc1ccc(NC(=O)C2CCCN(c3ccc(Sc4ccc(C)cc4)nn3)C2)cc1 (centres undefined) | x | x | n | x | x | x
COc1cccc(-n2c(SCC(N)=O)nnc2-c2ccco2)c1 | n | n | 32µM | n | n | n
SMILES | p53 reactivator | MmCpn inh | ClpP mod | Integrin act MD | USP2a block | Eya2 phos inh
COC(=O)c1c(NC(=O)c2c(-c3ccccc3Cl)noc2C)sc2c1CCC2 | n | n | 32µM | n | n | n
Cc1c(C(=O)N2CCOCC2)oc2ccc(S(=O)(=O)N3CCCC3)cc12 | u | 35.5µM | n | n | n | n
Cc1nn(-c2ccccc2)c2nc(-c3ccco3)cc(C(=O)O)c12 | u | n | n | n | n | n
COc1ccc(-c2nc3nc(C)cc(C)n3n2)cc1 | u | n | 15.8µM | n | n | n
CCN(CC)CCNC(=O)Cn1c(-c2ccccn2)nc2ccccc21 | n | n | 14.1µM | n | n | n
CSc1ccccc1OCc1cc(C(=O)NC(C)c2cnn(C)c2)no1 (centres undefined) | n | n | 28µM | n | n | n
